# Experimental data reported in PubChem BioAssay AID1347419 (Sanford-Burnham Center for Chemical Genomics, 2020).
# Out of some 99,000 compounds screened, about 820 (0.83%) were called active.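 Rule for the calls: active = Z-score of -3 or lower, scaled per plate to the spread of control and sample wells; inactive = z-score above -3.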 The full list was thinned out, with actives kept by preference.
# Target: Protein-tyrosine kinase 2-beta (Homo sapiens) (UniProt Q14289)
# Experiment: Pyk2 FERM oligomerization blockers – Q293 cells, FERM NanoBiT luminescence, HTS, primary screen (AID 1347419);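 note: the deposit names both 25 µM and 10 µM; negative z-score means lost luminescence so less FERM oligomerization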
# Parameters: dose or concentration left out as unconfirmed
# Settings: hits give low values
# Protein-tyrosine kinase 2-beta (Homo sapiens), sequence (Q14289 whole entry, looked up): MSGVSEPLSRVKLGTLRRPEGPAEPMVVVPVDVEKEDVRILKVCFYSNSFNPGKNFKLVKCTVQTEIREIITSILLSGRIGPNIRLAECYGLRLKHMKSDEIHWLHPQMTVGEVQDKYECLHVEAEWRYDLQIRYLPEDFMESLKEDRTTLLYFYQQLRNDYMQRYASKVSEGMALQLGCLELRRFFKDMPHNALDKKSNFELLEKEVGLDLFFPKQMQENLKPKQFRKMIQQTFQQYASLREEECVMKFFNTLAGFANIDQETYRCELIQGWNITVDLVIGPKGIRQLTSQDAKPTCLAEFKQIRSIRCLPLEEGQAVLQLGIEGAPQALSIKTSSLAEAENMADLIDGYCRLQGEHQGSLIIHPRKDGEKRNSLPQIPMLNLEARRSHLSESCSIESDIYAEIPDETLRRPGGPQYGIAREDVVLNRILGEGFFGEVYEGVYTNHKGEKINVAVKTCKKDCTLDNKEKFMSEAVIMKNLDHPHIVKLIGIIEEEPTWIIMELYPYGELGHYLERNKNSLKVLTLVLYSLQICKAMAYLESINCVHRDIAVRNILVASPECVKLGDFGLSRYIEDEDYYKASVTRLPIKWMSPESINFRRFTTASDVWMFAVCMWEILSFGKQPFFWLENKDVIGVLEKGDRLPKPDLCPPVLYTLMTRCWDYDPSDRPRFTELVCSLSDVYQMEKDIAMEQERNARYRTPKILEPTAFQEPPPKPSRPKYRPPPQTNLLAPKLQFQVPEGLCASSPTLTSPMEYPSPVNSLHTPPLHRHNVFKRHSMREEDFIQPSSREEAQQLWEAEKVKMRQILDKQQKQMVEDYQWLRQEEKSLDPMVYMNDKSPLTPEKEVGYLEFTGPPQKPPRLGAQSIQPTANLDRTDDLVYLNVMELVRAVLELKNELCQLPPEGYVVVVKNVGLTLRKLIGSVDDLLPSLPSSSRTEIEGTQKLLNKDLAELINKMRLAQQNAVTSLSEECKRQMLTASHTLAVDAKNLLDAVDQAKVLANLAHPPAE
row,Compound,z-score
1,CN(C)c1ccc(/C=C2\CC3C4CC=C5CC(O)CCC5(C)C4CCC3(C)C2=O)cc1 (stereo not given),-0.08 (inactive)
2,CCC(=NCc1ccco1)c1c(O)n(Cc2ccccc2)c(=O)[nH]c1=O,-0.23 (inactive)
3,CCC(=NCCc1ccccc1)c1c(O)n(C2CCCCC2)c(=O)[nH]c1=O,-3.36 (active)
4,O=C(COC(=O)c1ccccc1)Nc1ccc(Cl)cc1C(=O)c1ccccc1,0.02 (inactive)
5,CC(=O)c1c(O)n(C2CCCCCC2)c(=O)[nH]c1=O,0.12 (inactive)
